In the antibiotic and cytotoxicity screens of Wong et al. (2023):
In all, about 39,000 compounds went through this assay and about 3,300 (8.5%) were called active. For the sample, actives were picked, then their nearest neighbours and some compounds at random.

Test system: HepG2
Assay: cytotoxicity call (relative viability < 0.9)
Conditions: 10 µM

**Q.** `Nc1cc(=O)[nH]c(=O)n1Cc1ccccc1` was tested. Which cytotoxicity call did it give?
**A.** inactive

**Q.** With `COc1ccc(S(=O)(=O)Nc2ccc3c(c2)C(=O)N([C@@H](C)CO)C[C@H](C)[C@H](CN(C)S(=O)(=O)c2ccc(Cl)cc2)OCCCC[C@@H](C)O3)cc1` as the compound, how does the cytotoxicity call read?
**A.** active

**Q.** How did the cytotoxicity call turn out when `C[C@H]1CCCCO[C@H](CN(C)Cc2ccc(Cl)c(Cl)c2)[C@@H](C)CN([C@@H](C)CO)C(=O)c2cc(NC(=O)Cc3ccccc3)ccc2O1` was run?
**A.** active

**Q.** Which cytotoxicity call does the source give for `C[C@H]1CN([C@@H](C)CO)C(=O)Cc2cc(NC(=O)C3CC3)ccc2O[C@@H]1CN(C)S(=O)(=O)c1cn(C)cn1` here?
**A.** inactive

**Q.** Which cytotoxicity call does the source give for `CC(C)CC#Cc1ccc2c(c1)O[C@@H](CN(C)C(=O)NC1CCCC1)[C@H](C)CN([C@@H](C)CO)S2(=O)=O` here?
**A.** inactive

**Q.** With `C[C@H](CO)N1C[C@H](C)[C@H](CN(C)Cc2ccc3c(c2)OCO3)OCCCC[C@H](C)Oc2ccc(NC(=O)NC3CCCCC3)cc2C1=O` as the compound, how does the cytotoxicity call read?
**A.** active

**Q.** For `C[C@@H]1CN([C@H](C)CO)C(=O)c2c(c3ccccc3n2C)-c2ccccc2CO[C@@H]1CN(C)C(=O)Nc1ccc(-c2ccccc2)cc1`, which cytotoxicity call is on record?
**A.** inactive

**Q.** For `C[C@@H]1CN([C@@H](C)CO)C(=O)Cc2cc(NS(=O)(=O)c3ccc(F)cc3)ccc2O[C@@H]1CN(C)Cc1ccncc1`, which cytotoxicity call is on record?
**A.** inactive

**Q.** For `COc1cc(O)c(C(=O)c2ccccc2)cc1S(=O)(=O)O`, which cytotoxicity call is on record?
**A.** inactive

**Q.** For `COCCOC(=O)N1C(=O)[C@@]2(c3cc(C#CC4=CCCCC4)ccc31)[C@H](C(=O)N1CCc3cc(OC)c(OC)cc3C1)[C@H]1C(=O)O[C@H](c3ccccc3)[C@H](c3ccccc3)N1[C@@H]2c1ccccc1OCCO`, which cytotoxicity call is on record?
**A.** active

**Q.** With `CC(C)NC(=O)N(C)C[C@H]1Oc2ccc(NC(=O)Nc3ccc4c(c3)OCO4)cc2C(=O)N([C@H](C)CO)C[C@H]1C` as the compound, how does the cytotoxicity call read?
**A.** inactive

**Q.** For `FC(F)(F)Oc1ccccc1`, which cytotoxicity call is on record?
**A.** inactive

**Q.** How did the cytotoxicity call turn out when `C[C@H](CO)N1C[C@H](C)[C@@H](CN(C)Cc2ccccc2)Oc2ccc(NC(=O)Nc3ccc(C(F)(F)F)cc3)cc2CC1=O` was run?
**A.** active

**Q.** Which cytotoxicity call does the source give for `CC(C)NC(=O)N(C)C[C@@H]1OCc2cn(nn2)CCCC(=O)N([C@@H](C)CO)C[C@H]1C` here?
**A.** inactive

**Q.** For `CCCNC(=O)N(C)C[C@@H]1Oc2ncc(-c3ccc(C(=O)N(C)C)cc3)cc2C(=O)N([C@H](C)CO)C[C@H]1C`, which cytotoxicity call is on record?
**A.** inactive

**Q.** For `C[C@@H]1CN([C@H](C)CO)C(=O)Cc2cc(NC(=O)C3CC3)ccc2O[C@H]1CN(C)C(=O)Nc1ccccc1`, which cytotoxicity call is on record?
**A.** inactive

**Q.** Which cytotoxicity call does the source give for `COc1ccc(S(=O)(=O)N(C)C[C@@H]2Oc3ccc(NS(=O)(=O)c4c(C)noc4C)cc3CC(=O)N([C@H](C)CO)C[C@@H]2C)cc1` here?
**A.** inactive

**Q.** For `Cc1noc(C)c1S(=O)(=O)N(C)C[C@@H]1Oc2ccc(NC(=O)Cc3ccccc3)cc2CC(=O)N([C@@H](C)CO)C[C@H]1C`, which cytotoxicity call is on record?
**A.** inactive

**Q.** Which cytotoxicity call does the source give for `COc1ccc(S(=O)(=O)N(C)C[C@@H]2Oc3ccc(NS(=O)(=O)c4cccs4)cc3C(=O)N([C@H](C)CO)C[C@@H]2C)cc1` here?
**A.** active

**Q.** Which cytotoxicity call does the source give for `Cc1noc(C)c1NC(=O)Nc1ccc2c(c1)C(=O)N([C@H](C)CO)C[C@@H](C)[C@H](CN(C)Cc1ccccc1)OCCCC[C@H](C)O2` here?
**A.** inactive

**Q.** How did the cytotoxicity call turn out when `COc1ccc(S(=O)(=O)Nc2ccc3c(c2)CC(=O)N([C@H](C)CO)C[C@@H](C)[C@H](CN(C)S(=O)(=O)c2cn(C)cn2)O3)cc1` was run?
**A.** inactive

**Q.** `COc1ccc(CN(C)C[C@H]2OCCCC[C@H](C)Oc3ccc(NS(=O)(=O)c4ccc(Cl)cc4)cc3C(=O)N([C@H](C)CO)C[C@@H]2C)cc1` was tested. Which cytotoxicity call did it give?
**A.** inactive

**Q.** Which cytotoxicity call does the source give for `Oc1c(Br)cc(Br)c2cccnc12` here?
**A.** active

**Q.** For `Cc1cc(C(=O)Nc2cccc3c2O[C@@H](CN(C)S(=O)(=O)c2cccs2)[C@@H](C)CN([C@H](C)CO)C3=O)n(C)n1`, which cytotoxicity call is on record?
**A.** inactive

**Q.** `C[C@@H]1CN([C@H](C)CO)S(=O)(=O)c2ccc(C#CC(C)(C)O)cc2O[C@@H]1CN(C)Cc1ccncc1` was tested. Which cytotoxicity call did it give?
**A.** inactive

**Q.** With `COc1ccccc1C#Cc1cnc2c(c1)C(=O)N([C@@H](C)CO)C[C@@H](C)[C@H](CN(C)C(=O)CC1CC1)O2` as the compound, how does the cytotoxicity call read?
**A.** inactive

**Q.** `C[C@@H]1CN([C@@H](C)CO)C(=O)c2cc(NC(=O)CCCN(C)C)ccc2O[C@H]1CN(C)Cc1ccc(Oc2ccccc2)cc1` was tested. Which cytotoxicity call did it give?
**A.** inactive

**Q.** For `CCOC(=O)c1c(C)cc(OC)cc1O`, which cytotoxicity call is on record?
**A.** active

**Q.** How did the cytotoxicity call turn out when `Cc1cc2cc(C)nn2c(N)n1` was run?
**A.** inactive

**Q.** How did the cytotoxicity call turn out when `C[C@@H]1CCCCO[C@@H](CN(C)C(=O)Nc2cccc3ccccc23)[C@@H](C)CN([C@@H](C)CO)C(=O)c2cc(NC(=O)c3ccccc3)ccc2O1` was run?
**A.** inactive

**Q.** `CC(C)(C)NC[C@@H](O)CSc1nc(-c2ccc(C(N)=O)s2)cs1` was tested. Which cytotoxicity call did it give?
**A.** inactive

**Q.** For `CCN1C(C)(C)CC(Oc2ccc(C(=O)Nc3ccc(NC(=O)Nc4cc(C(C)(C)C)on4)cc3)nc2)CC1(C)C`, which cytotoxicity call is on record?
**A.** active

**Q.** With `COCc1cn(CC[C@H]2CC[C@@H](NC(=O)CCN3CCCCC3)[C@H](CO)O2)nn1` as the compound, how does the cytotoxicity call read?
**A.** inactive

**Q.** Which cytotoxicity call does the source give for `CC(=O)c1cccc(S(=O)(=O)N2[C@@H]3CC[C@@H](C3)[C@H]2c2nc3cccc(OCc4ccc(F)cc4)c3[nH]2)c1` here?
**A.** inactive

**Q.** For `CN(C)C(=O)c1ccc(-c2ccc3n(c2=O)C[C@H]2[C@H](CO)[C@@H](C(=O)NCCc4ccccc4)N[C@@H]32)cc1`, which cytotoxicity call is on record?
**A.** inactive

**Q.** With `Cc1ccc(S(=O)(=O)N(C)C[C@H]2Oc3ccc(NC(=O)CCCN(C)C)cc3C(=O)N([C@@H](C)CO)C[C@H]2C)cc1` as the compound, how does the cytotoxicity call read?
**A.** inactive

**Q.** How did the cytotoxicity call turn out when `CC(C)NC(=O)Nc1ccc2c(c1)CC(=O)N([C@H](C)CO)C[C@@H](C)[C@H](CN(C)S(=O)(=O)c1cn(C)cn1)O2` was run?
**A.** inactive

**Q.** `O=C(C[C@H]1C[C@@H]2c3cc(NC(=O)Cc4ccncc4)ccc3O[C@@H]2[C@@H](CO)O1)NCc1ccc2c(c1)OCO2` was tested. Which cytotoxicity call did it give?
**A.** inactive

**Q.** Which cytotoxicity call does the source give for `COc1c2occc2cc2ccc(=O)oc12` here?
**A.** active

**Q.** For `C[C@@H]1CN([C@H](C)CO)C(=O)c2cc(NC(=O)Nc3ccc(C(F)(F)F)cc3)ccc2O[C@@H](C)CCCCO[C@@H]1CN(C)Cc1ccncc1`, which cytotoxicity call is on record?
**A.** active

**Q.** Which cytotoxicity call does the source give for `N[C@@H](C(=O)O)c1ccc(O)cc1` here?
**A.** inactive

**Q.** Which cytotoxicity call does the source give for `O=C1CN(N=Cc2ccc(-c3ccc([N+](=O)[O-])cc3)o2)C(=O)[N-]1.[Na+]` here?
**A.** inactive

**Q.** With `C[C@@H]1CCCCO[C@H](CN(C)CC2CCCCC2)[C@H](C)CN([C@@H](C)CO)C(=O)c2cc(NC(=O)Nc3ccc4c(c3)OCO4)ccc2O1` as the compound, how does the cytotoxicity call read?
**A.** active

**Q.** `CC(C)NC(=O)Nc1ccc2c(c1)C(=O)N([C@H](C)CO)C[C@@H](C)[C@H](CN(C)Cc1ccc(Oc3ccccc3)cc1)O2` was tested. Which cytotoxicity call did it give?
**A.** inactive

**Q.** For `O=C(C[C@@H]1C[C@H]2c3cc(NC(=O)Nc4ccc(C(F)(F)F)cc4)ccc3O[C@H]2[C@@H](CO)O1)NCCc1ccccc1`, which cytotoxicity call is on record?
**A.** inactive

**Q.** How did the cytotoxicity call turn out when `c1nc(N2CCOCC2)nc(N2CCOCC2)n1` was run?
**A.** inactive

**Q.** With `C[C@@H]1CN([C@@H](C)CO)C(=O)c2cc(NC(=O)Nc3cccc4ccccc34)ccc2O[C@H]1CN(C)S(=O)(=O)c1ccc(Cl)cc1` as the compound, how does the cytotoxicity call read?
**A.** inactive

**Q.** With `CC(C)CC(=O)N1CCN(S(C)(=O)=O)CC1` as the compound, how does the cytotoxicity call read?
**A.** inactive

**Q.** For `Cc1ccc(S(=O)(=O)Nc2cccc3c2O[C@H](CN(C)Cc2ccc(-c4ccccc4)cc2)[C@@H](C)CN([C@@H](C)CO)C3=O)cc1`, which cytotoxicity call is on record?
**A.** inactive

**Q.** `COc1ccc(CN(C)C[C@H]2Oc3ccc(NC(=O)Nc4ccc(C(F)(F)F)cc4)cc3C(=O)N([C@H](C)CO)C[C@H]2C)cc1` was tested. Which cytotoxicity call did it give?
**A.** active

**Q.** For `C[C@@H]1CN([C@H](C)CO)C(=O)c2cc(C#CC3(O)CCCC3)cnc2O[C@@H]1CN(C)S(C)(=O)=O`, which cytotoxicity call is on record?
**A.** inactive

**Q.** For `COCCN1CCC(N(Cc2ccc(-c3ccc(C(F)(F)F)cc3)cc2)C(=O)Cn2c(SCc3cccc(F)c3F)cc(=O)c3ccccc32)CC1`, which cytotoxicity call is on record?
**A.** active

**Q.** With `CCOCc1c[nH]c(=O)[nH]c1=O` as the compound, how does the cytotoxicity call read?
**A.** inactive

**Q.** For `Cc1ccc(S(=O)(=O)N(C)C[C@@H]2OCCCC[C@H](C)Oc3ccc(NS(C)(=O)=O)cc3C(=O)N([C@@H](C)CO)C[C@H]2C)cc1`, which cytotoxicity call is on record?
**A.** inactive

**Q.** Which cytotoxicity call does the source give for `Cc1cc(C=Cc2ccc3cc(N(C)C)ccc3[n+]2C)c(C)n1-c1ccccc1.O=C([O-])c1cc2ccccc2c(Cc2c(O)c(C(=O)O)cc3ccccc23)c1O` here?
**A.** active

**Q.** `CNCC(O)c1ccc(O)c(O)c1.O=C(O)C(O)C(O)C(=O)O` (stereo not given) was tested. Which cytotoxicity call did it give?
**A.** active

**Q.** With `C[C@@H]1CN([C@H](C)CO)C(=O)c2cc(NS(=O)(=O)c3cccs3)ccc2O[C@@H](C)CCCCO[C@@H]1CN(C)Cc1ccc(C(F)(F)F)cc1` as the compound, how does the cytotoxicity call read?
**A.** inactive

**Q.** How did the cytotoxicity call turn out when `C[C@H]1CCCCO[C@@H](CN(C)Cc2ccc3c(c2)OCO3)[C@@H](C)CN([C@@H](C)CO)C(=O)c2cc(NC(=O)Nc3ccccc3)ccc2O1` was run?
**A.** active

**Q.** For `C[C@H]1CN([C@@H](C)CO)C(=O)c2cccc(NC(=O)C3CCCCC3)c2O[C@H]1CN(C)S(=O)(=O)c1cn(C)cn1`, which cytotoxicity call is on record?
**A.** inactive

**Q.** `C[C@H](NC(=O)C[C@@H]1C[C@@H]2c3cc(NC(=O)Nc4ccc(C(F)(F)F)cc4)ccc3O[C@@H]2[C@@H](CO)O1)c1ccccc1` was tested. Which cytotoxicity call did it give?
**A.** active

**Q.** How did the cytotoxicity call turn out when `CC(C)NC(=O)Nc1ccc2c(c1)CC(=O)N([C@H](C)CO)C[C@@H](C)[C@@H](CN(C)S(=O)(=O)c1ccc(Cl)cc1)O2` was run?
**A.** inactive

**Q.** `Cc1ccc(S(=O)(=O)N(C)C[C@@H]2OCCCC[C@H](C)Oc3ccc(NC(=O)Cc4ccccc4)cc3C(=O)N([C@H](C)CO)C[C@H]2C)cc1` was tested. Which cytotoxicity call did it give?
**A.** inactive

**Q.** For `C[C@@H]1CN([C@@H](C)CO)C(=O)Cc2cc(NC(=O)CCCN(C)C)ccc2O[C@H]1CN(C)Cc1ccc(Oc2ccccc2)cc1`, which cytotoxicity call is on record?
**A.** inactive

**Q.** `C[C@H]1CN([C@@H](C)CO)C(=O)c2c(c3ccccc3n2C)-c2ccccc2CO[C@H]1CN(C)CC1CCCCC1` was tested. Which cytotoxicity call did it give?
**A.** inactive
